# Screens: PubChem BioAssay, The Scripps Research Institute Molecular Screening Center
# An excerpt weighted towards active compounds, which were near 3.4% of everything screened.
# GPR151 activ: activators of human GPR151. AID 1508602. hit rate 1% among 650,000. activation, % at 11.2 µM. PathHunter beta-arrestin GPR151 cells, luminescence. Q8TDV0; in the data active = activation above about 4.9%;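 also: 0% = median of compound wells and 100% = cells with positive control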
# FBW7 activator: human FBW7 E3 ligase activation, primary screen; hit rate 0.13% among 650,000; normalized activity (activation), % at 26.1 µM; AlphaScreen FBW7–phospho-cyclin E peptide binding, activator screen; in the data active = normalized activity above about 1.9%;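 also: purified mutant Fbw7 with reduced substrate affinity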
# MITF inh: inhibitors of human MITF. AlphaScreen MITF homodimerization, bead proximity signal. inhibition, % at 2.6 µM. hit rate 0.91% among 650,000; in the data active = inhibition above about 50%;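 also: 0% = vehicle wells with protein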
# TEAD-YAP block: TEAD-YAP interaction inhibition | HEK-TIYL cells, TEAD-Gal4/YAP UAS-luciferase luminescence | inhibition, % at 9.12 µM | hit rate 1.4% among 640,000 | AID 1259422; in the data active = inhibition above about 32%;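 also: 0% = median of test compound wells and 100% = reference inhibitor wells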
# GPR151 confirm: confirmation of human GPR151 activators | shares compounds with GPR151 activ | activation, % at 11.2 µM | 6,700 tested, under 10 active | GPR151 PathHunter beta-arrestin cells, luminescence, 90 min; % of EA-reagent control over plate median;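 active = mean percent activation across replicates above the confirmation screen cutoff of 4.91%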
# GPR119 ag: activates human GPR119 in a GPR151 counter-screen. shares compounds with GPR151 activ. GPR119 PathHunter beta-arrestin cells, luminescence, 90 min; 0 = compound-well median, 100 = enzyme-acceptor control. activation, % at 11.2 µM. hit rate 0.3% among 6,700;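 active = mean percent activation in the counterscreen above 29.09%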;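 also: counterscreen on off-target GPR119 to flag nonselective hits from the GPR151 activator screen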
# Target sequence (Q8TDV5 whole entry, looked up): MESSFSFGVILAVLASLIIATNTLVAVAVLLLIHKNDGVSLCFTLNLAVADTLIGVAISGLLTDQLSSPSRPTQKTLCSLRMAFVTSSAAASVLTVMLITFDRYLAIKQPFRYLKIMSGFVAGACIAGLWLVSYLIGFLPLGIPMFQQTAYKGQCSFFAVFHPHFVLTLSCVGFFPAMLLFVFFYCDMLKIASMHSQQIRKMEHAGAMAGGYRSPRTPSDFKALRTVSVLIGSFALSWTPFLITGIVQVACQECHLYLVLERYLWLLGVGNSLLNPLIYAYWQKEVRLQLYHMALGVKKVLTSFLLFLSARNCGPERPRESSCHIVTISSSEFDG
# An asterisk follows results filed as active; · = no result shown; ! = not active in a repeat.
SMILES,GPR151 activ,FBW7 activator,MITF inh,TEAD-YAP block,GPR151 confirm,GPR119 ag
Cc1ccc(NC(=O)C2CC(Cl)=CCC2C(=O)O)cc1[N+](=O)[O-] (centres undefined),18*,0,-6,9,0,-4
CCOC(=O)c1c(C)n(C)c2c1cc(O)c1ccccc12,6.1*,0,6,-14,1,5
CCOC(=O)c1ccc(NC(=O)CN2C(=O)C(CC)SC(CC)C2=O)cc1 (centres undefined),6.4*,0,9,2,0,6
COc1ccc([N+](=O)[O-])cc1NC(=O)c1ccc(C)o1,9.7*,0,13,-2,0,-6
COC(=O)c1ccccc1NC(=O)CN(c1ccccc1Cl)S(C)(=O)=O,2,0,5,-1,·,·
COc1cccc(C(=O)/C=C/c2ccccc2OC)c1,7.1*,0,16,-17,2,5
O=C(N/N=C/c1ccccc1C(F)(F)F)c1cccs1,0,0,2,-30,·,·
NC[C@H]1O[C@H](O[C@H]2[C@H](O)[C@@H](O[C@H]3O[C@H](CO)[C@@H](O)[C@H](N)[C@H]3O)[C@H](N)C[C@@H]2N)[C@H](N)C[C@@H]1O,24*!,0,0,7,1,0
Cc1ccccc1-n1c(=O)cc(NCCCn2ccnc2)[nH]c1=O,14*,0,8,0,1,3
Cc1cccc(Nc2ncnc3c2cnn3-c2cccc(C)c2)c1,0,0,10,-27,·,·
COC(=O)c1ccc(N(C)S(=O)(=O)c2ccc(C)cc2)cc1,-1,0,0,6,·,·
OCC1(Cc2ccccc2)CCN(Cc2cccc3c2OCO3)CC1,5.0*,0,-3,-4,0,-3
O=C1NC2(CCN(Cc3ccc4nccnc4c3)CC2)Oc2ccccc21,5.0*,0,-5,4,-1,-12
CSc1ncc(CN2CCCC(N3CCN(c4ccccc4)CC3)C2)cn1 (centres undefined),8.8*,0,12,-2,-1,-6
COc1ccc(SCCC(=O)Nc2ccc(Br)cc2)cc1,5.2*,0,-8,11,2,9
CCOC(=O)C1=C(c2ccccc2)N=c2s/c(=C\c3cccc(O)c3)c(=O)n2C1c1cc(C(C)C)c(OC)cc1C (centres undefined),-1,1,-4,4,·,·
COc1ccc(OC)c(/C=c2\sc3nc(-c4ccccc4OC)nn3c2=O)c1,-2,0,-4,-9,·,·
Cc1cc(C)c(OCC(=O)N/N=C/c2ccccc2O)c(C)c1,1,0,0,-4,·,·
O=C(c1c(F)cccc1F)N1CCN(c2ccc(Nc3ccncc3)nn2)CC1,-1,0,16,-3,·,·
Cc1ccc(Oc2cccc(NC(=O)c3cccc4ccccc34)c2)nn1,5.6*,0,9,4,0,-10
Cc1nonc1CC(=O)N1CCCC(CCC(=O)N(C)CCc2ccccn2)C1 (centres undefined),7.7*,0,10,12,0,-3
COc1cc(OC)cc(C(=O)Nc2ccc(-c3nc4ccc(C)cc4s3)cc2)c1,0,0,10,-3,·,·
CN1CCN(C(=O)c2ccc(-c3nc4ccc(C(=O)NCc5ccccc5)cc4s3)cc2)CC1,1,0,-1,1,·,·
COc1ccc(C(=O)NCCc2sc(-c3ccccc3)nc2C)cc1,5.2*,0,-7,-5,0,1
Cc1ccc2nc(-c3ccc(C)c(C)c3)cc(C(=O)OCC(=O)c3ccc([N+](=O)[O-])cc3)c2c1,5.6*,0,7,4,0,7
SMILES,GPR151 activ,FBW7 activator,MITF inh,TEAD-YAP block,GPR151 confirm,GPR119 ag
O=c1c2cnn(-c3ccc(F)cc3)c2ncn1Cc1ccc(Br)cc1,-1,0,9,4,·,·
COc1ccc(-c2nnc3ccc(SCC(=O)N4CCCC4)nn23)cc1OC,-1,0,-4,0,·,·
O=C(Nc1nccs1)c1ncoc1-c1cccs1,8.7*,0,-14,5,0,4
O=C(Nc1ccc(-c2nc3ccccc3o2)cc1)c1cc(I)ccc1Cl,7.4*,0,7,-15,0,-5
Cc1ccc(CNC(=O)c2cc3c(s2)CS(=O)(=O)C3)cc1,5.7*,0,-6,-15,0,10
C=CCc1ccc(OCCNC)c(OC)c1,3,0,38,2,·,·
Nc1c(Nc2cccc(F)c2)nsc1C(=O)c1ccccc1,-2,1,22,8,·,·
c1ccc(-c2noc(CSc3nc(-c4ccccc4)c(-c4ccccc4)[nH]3)n2)cc1,2,0,-3,2,·,·
CCN(CC)CCN1C(=O)c2ccccc2NC1c1ccc(Cl)cc1 (centres undefined),7.6*,0,1,-1,1,18
COc1ccc2c(c1)CC(C(=O)Nc1ccc(-c3ccnc(N)n3)cc1O)CO2 (centres undefined),1,0,19,10,·,·
CC1=C(C(=O)OCc2ccccc2)C(c2ccc(Cl)cc2)C(C#N)=C(SCC(=O)Nc2ccc(C)cc2)N1 (centres undefined),0,0,8,7,·,·
COc1cccc(-c2cc(C(=O)N/N=C/c3ccccc3O)[nH]n2)c1,-1,0,23,-18,·,·
O=C(NC1CC1)c1ccc(-c2nc3ncnc(NCc4nc5ccccc5[nH]4)c3[nH]2)cc1,6.3*,0,1,-19,0,-2
CCn1c(=O)c2sccc2n2c(CCCC(=O)NCc3ccccc3)nnc12,-1,0,9,14,·,·
COc1ccc(NC(=O)C2CCC(Cn3c(=S)[nH]c4ccccc4c3=O)CC2)cc1OC (centres undefined),-1,1,12,-15,·,·
O=C(NCc1ccccc1)c1cnc(-c2ccccc2)s1,6.6*,0,7,-38,0,-14
CC(=O)c1ccc(OCC(=O)Nc2ccccc2)cc1,5.8*,0,10,-39,-2,-16
CN1C(=O)C(O)(CC(=O)c2ccc(F)cc2)c2ccccc21 (centres undefined),4,0,-6,1,·,·
COc1ccc(CC(=O)Nc2ccc(S(=O)(=O)N3CCOCC3)cc2)cc1OC,2,0,9,4,·,·
Cc1cnc(Cl)nc1NCc1ccccc1,5.6*,0,5,-10,0,3
CS(=O)(=O)Oc1ccc(Cl)cc1/C=C1/N=C(c2cccs2)OC1=O,5.3*,0,2,-6,1,-3
CN(C)c1cccc(C(=O)OCc2ccc(C#N)cc2)c1,0,0,2,-9,·,·
COC(=O)c1ccc(/C=C2\N=C(c3ccccc3Cl)OC2=O)cc1,0,0,10,1,·,·
Cc1ccc(NC(=O)C2C3C=CC4(O3)C2C(=O)N(CCC2=CCCCC2)C4C(=O)NC2CCCCC2)cc1Cl (centres undefined),5.8*,0,-22,-1,0,-8
COc1cc(C(=O)N2CCN(Cc3ccc(C(F)(F)F)cc3)CC2)cc(OC)c1OC,1,1,27,-2,·,·
